Compound activity from PubChem.
TDP1 cell noCPT: qHTS for Inhibitors of human tyrosyl-DNA phosphodiesterase 1 (TDP1): qHTS in cells in absence of CPT; Potency, µM (top dose mostly 46.2 µM), for the others: at the top dose activity change, negative = growth inhibition, most hits filed as inhibitors; DT40 Tdp1-/- hTDP1 cells, no CPT, ATP luminescence, 48 h; actives 15% (n = 420,000); further: potency means the concentration at half of the fitted maximal effect; nearly all actives have a fitted effect of over 55% in size
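DT40 Tdp1-/-;hTDP1 cells, no CPT (DMSO vehicle only), 400 cells/well; compounds pin-transferred; ≥48 hr, 37 °C; CellTiter-Glo 30 min RT dark, luminescence read.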
TDP1 inh: qHTS Assay for Inhibitors of Tyrosyl-DNA Phosphodiesterase (TDP1); AID 485290, 2010; recombinant TDP1, AlphaScreen DNA substrate cleavage; Tyrosyl-DNA phosphodiesterase 1 (Homo sapiens), Q9NUW8; Potency, µM (doses to about 130 µM), for inactives: top-dose activity change, negative = inhibition, usual class: inhibitors; actives 0.28% (n = 350,000); further: potency means the concentration at half of the fitted maximal effect; nearly all actives have a fitted effect of over 40% in size
Target sequence (Q9NUW8 whole entry, looked up): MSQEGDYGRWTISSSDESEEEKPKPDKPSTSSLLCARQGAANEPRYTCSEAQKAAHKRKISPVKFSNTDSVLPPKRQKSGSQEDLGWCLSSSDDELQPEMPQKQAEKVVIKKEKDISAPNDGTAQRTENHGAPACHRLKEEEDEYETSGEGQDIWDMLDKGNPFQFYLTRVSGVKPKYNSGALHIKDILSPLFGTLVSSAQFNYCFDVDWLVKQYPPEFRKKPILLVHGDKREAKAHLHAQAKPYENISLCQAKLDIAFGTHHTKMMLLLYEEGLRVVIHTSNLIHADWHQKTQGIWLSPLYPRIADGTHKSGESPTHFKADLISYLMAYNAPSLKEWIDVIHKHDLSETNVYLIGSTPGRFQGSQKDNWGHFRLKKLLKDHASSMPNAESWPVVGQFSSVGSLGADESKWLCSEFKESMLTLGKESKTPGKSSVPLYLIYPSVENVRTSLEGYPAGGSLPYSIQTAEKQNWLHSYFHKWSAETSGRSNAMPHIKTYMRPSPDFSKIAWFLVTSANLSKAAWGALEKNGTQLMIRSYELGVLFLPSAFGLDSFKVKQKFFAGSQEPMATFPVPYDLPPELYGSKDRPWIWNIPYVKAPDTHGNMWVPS
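Tdp1 1 nM final; 15 min RT w/ cpd; substrate 15 nM, 5 min; beads 10 ug/ml, 10 min; AlphaScreen read. Neg ctrl: no enzyme.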
DT40 TDP1 CPT: qHTS for Inhibitors of human tyrosyl-DNA phosphodiesterase 1 (TDP1): qHTS in cells in presence of CPT; chicken DT40 Tdp1-/-;hTDP1 cells + 20 nM CPT, ATP luminescence, 48 h; Potency, µM (doses to about 46.2 µM), for the others: at the top dose activity change, negative = growth inhibition, most hits filed as inhibitors; actives 12% (n = 420,000); AID 686979, 2013; further: potency means the concentration at half of the fitted maximal effect; nearly all actives have a fitted effect of over 55% in size
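Chicken DT40 Tdp1-/- cells stably complemented with human TDP1 were seeded at 400 cells/well in medium containing 20 nM camptothecin, exposed to pin-transferred compounds, and grown at 37 °C for at least 48 hr. Viability was read as ATP luminescence.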
IL1B secr inh: qHTS for Inhibitors of Inflammasome Signaling: IL-1-beta AlphaLISA Primary Screen | THP-1 LPS/ATP IL-1B secretion, AlphaLISA, 16 h; stronger effect = lower value | activity change, % at 57.5 µM | AID 743279, 2014 | actives 4.7% (n = 360,000); in the data active means activity change below about -50%; inconclusive means mostly about -30% to -49%
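THP-1 cells pretreated 1 hr with compounds (up to 57.5 uM final), then stimulated with LPS (250 ng/mL final) plus ATP (1.25 mM final); secreted IL-1B measured by AlphaLISA after 16 hr, decreased signal indicating inhibition.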
Giardia kill: Small Molecules that selectively kill Giardia lamblia: qHTS; Giardia lamblia trophozoite viability; actives 0.15% (n = 340,000); activity change, % at 7.66 µM, hits read low; AID 540267, 2011; in the data active means activity change below about -80%; inconclusive means between about -30% and that limit;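 further: parasites exposed to compound for two days anaerobically before the ATP read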
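Viability, read as ATP luminescence: trophozoites at 100 cells/well, compound added, 48 hrs anaerobic at 37 deg C, then 15-30 min room-temperature development before reading.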
ELG1 repair inh: qHTS screen for small molecules that inhibit ELG1-dependent DNA repair in human embryonic kidney (HEK293T) cells expressing luciferase-tagged ELG1. actives 2.3% (n = 330,000). HEK293T ELG1-luciferase reporter, luminescence, 16 h; DNA damage induced by 5-fluorouridine. AID 504467, 2011. Potency, µM (highest dose often 46.1 µM), inactives show top-dose activity change, negative = inhibition, usual class: inhibitors; further: potency means the concentration at half of the fitted maximal effect; nearly all actives have a fitted effect of over 55% in size
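5-Fluorouridine DNA damage + compound/DMSO, 2,000 cells/well, 16 h, 37 °C/5% CO2. ONE-Glo, 30 min RT, luminescence. Readout = decrease in reporter signal.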
Active calls of the source: *; ? = inconclusive; · = not tested or not shown; [ ] = another dose, or the depositor's remark. Sampled rows, rich in hits. Any-hit rate of the full collection: about 19%. Unless noted, the call rests on the fitted dose curve; in most records, active means well fitted curve in the direction sought with a large enough effect; inconclusive means small, poorly fitted or top-dose-only effect, or another doubt; inactive means no such curve, though single readings can be large; an effect the other way counts as inactive or inconclusive. On the % scale 0 is the no-effect control and ±100 the full control effect.

SMILES	TDP1 cell noCPT	TDP1 inh	DT40 TDP1 CPT	IL1B secr inh	Giardia kill	ELG1 repair inh
Cc1ccc2c(c1)c1c(n2CC(O)CN2CCCCCC2)CCCC1 (stereo not given)	15µM*	·	?	-74*	25	6%
O=C(NCc1cccs1)c1cc(-c2ccccc2)nc2ccccc12	21µM*	0%	23µM*	12	14	?
C[C@@H]1CN([C@H](C)CO)S(=O)(=O)c2ccc(Br)cc2O[C@@H]1CN(C)Cc1ccc(-c2ccccc2)cc1	16µM*	·	?	-1	·	·
CC1=C/C(=N\OS(=O)(=O)c2ccccc2)C(C)=CC1=O	0.82µM*	8%	0.58µM*	-98*	18	?
OC(CN1CCNCC1)Cn1c2ccc(Br)cc2c2cc(Br)ccc21 (stereo not given)	·	9%	·	·	·	·
OCC1(Cc2ccccc2C(F)(F)F)CCN(Cc2ccc3c(c2)CCO3)CC1	6%	-9%	-2%	0	6	-3%
O=C(c1cccc(Cl)c1)N1CCN(c2ccc3c(c2)C2CC3CCN2C(=O)OCc2ccccc2)CC1 (stereo not given)	15µM*	·	?	-29	·	·
O=S(=O)(Nc1cc(Sc2cccc3cccnc23)c(O)c2ccccc12)c1ccccc1	·	0%	·	·	·	9.2µM*
CCOc1ccc(-c2nc(S(=O)(=O)c3ccccc3)c(NC)o2)cc1	0%	2%	14%	5	11	0%
Cc1cc(C)n(Cc2ccccc2Cl)n1	-18%	-2%	9%	0	8	14%
CC(=O)c1ccc(OCC(=O)N(CCC2=CCCCC2)c2c(N)n(Cc3ccccc3)c(=O)[nH]c2=O)cc1	?	·	23µM*	1	-5	?
C(=N\Nc1nc2ccccc2[nH]1)/c1c[nH]c2ccccc12	16µM*	8%	?	-95*	7	?
O=S1(=O)N=C(Nc2nc3c(s2)CCCC3)c2ccccc21	5.2µM*	8%	6.5µM*	5	?	?
O=C(NCCOc1ccccc1Cl)c1ccc2c(c1)S(=O)(=O)c1cc(Cl)ccc1C2=O	-27%	4%	?	23	6	-30%
CCCN1C/C(=C/c2ccc3c(c2)OCO3)C(=O)/C(=C/c2ccc3c(c2)OCO3)C1	13µM*	3%	15µM*	1	-4	23µM*
O=C(NC1CCCCC1)N1CCN(c2ccc([N+](=O)[O-])cc2)CC1	?	2%[56.1 µM]	13µM*	?	-8	?
CCOc1ccc2c(c1)c(=O)c(C(=O)c1ccc3c(c1)OCO3)cn2Cc1cccc(F)c1	23µM*	9%	?	·	·	·
CCOC(=O)C1CCN(c2nc3c(S(=O)(=O)c4ccc(Br)cc4)nnn3c3ccsc23)CC1	?	-3%	?	·	·	·
O=[N+]([O-])c1ccc(-c2cnc[nH]2)cc1	-25%	0%	8%	4	1	?
COc1ccccc1CNC(=O)COCc1cc(-c2cccs2)on1	?	6%	?	·	·	·
O=C(Nc1ccc(-n2ccc(C(F)(F)F)n2)cc1)Nc1cccc(Cl)c1	·	0%	·	·	·	?
CCc1ccc(C(O)c2ncc(-c3cccc(OC)c3)[nH]2)cc1 (stereo not given)	9.2µM*	·	?	17	·	·
Cc1ncsc1CCC(=O)N1CCCC(c2nc(-c3ccncc3)ncc2-c2ccccc2)C1 (stereo not given)	21µM*	·	9%[9.04 µM]	·	·	·
Cc1ccc(C)c(NC(=O)Cn2c(=O)n(Cc3ccc4c(c3)OCO4)c(=O)c3ccc(C(=O)NC4CCCCC4)cc32)c1	?	-2%	2.6µM*	·	·	·
Cc1cc(=O)[nH]c(N/N=C/c2cc(C)n(CC(F)(F)F)c2C)n1	7.3µM*	6%	8.2µM*	10	-7	?
SMILES	TDP1 cell noCPT	TDP1 inh	DT40 TDP1 CPT	IL1B secr inh	Giardia kill	ELG1 repair inh
CCc1ccccc1N1CC(C(=O)Nc2cc(S(=O)(=O)N3CCCC3)ccc2Cl)CC1=O (stereo not given)	15µM*	-6%[56.1 µM]	?	15	-11	?
CN1CCN(CC(=O)Nc2cc(S(=O)(=O)N3CCOCC3)ccc2Cl)CC1	1%	4%	-21%	-1	15	25%
O=C(CN1C(=O)COc2ccc(S(=O)(=O)N3CCCC3)cc21)N1CCN(c2ccc(Cl)cc2)CC1	·	9%	·	·	·	·
CC(=O)N1c2ccc(S(=O)(=O)N3CCC(C(=O)N4CCN(c5cccc(C(F)(F)F)c5)CC4)CC3)cc2CC1C (stereo not given)	2.3µM*	2%	8.2µM*	-30	3	?
C=CC[C@]12CC=CC(=O)[C@@]1(O)O[C@H](c1ccc(OC)c(OC)c1)[C@H]2C	5.8µM*	·	10µM*	-115*	-12	·
CCc1ccc(S(=O)(=O)c2nnn3c2nc(NC2CCCC2)c2sccc23)cc1	?	5%	23µM*	·	·	·
O=C(C[C@@H]1CC[C@H](NC(=O)c2ccc3c(c2)OCO3)[C@@H](CO)O1)NCc1ccc(F)cc1	12µM*	·	?	-12	·	·
CCOC(=O)c1ccc(NC(=O)Cc2noc3ccc(C)cc23)cc1	?	5%	21µM*	·	·	·
O=C(NCCc1ccccc1)c1nccc2ccccc12	-14%	-5%	-16%	6	-10	?
Cn1c(-c2ccc(C#N)cc2)c(C#Cc2ccccc2)c2ccccc21	-28%	·	10%	5	-5	·
O=c1[nH]c(N/N=C/c2cc3c(cc2[N+](=O)[O-])OCO3)nc2ccccc12	-17%	6%	-25%	29	?	10%
CCc1cccc(C)c1NC(=O)COC(=O)c1cc([N+](=O)[O-])ccc1N1CCOCC1	-11%	·	-22%	-3	5	14%
CN(C(=O)Nc1ccc(Cl)cc1Cl)[C@H]1c2cc(Br)ccc2OC[C@H]1CO	-18%	0%	?	-73*	12	21µM*
Cc1cc(C)c2c(C)ccnc2c1	-9%	·	-6%	·	·	·
CCOc1cc(N2CCOCC2)c(OCC)cc1NC(=O)COC(=O)c1cccc2ccccc12	-28%	3%	?	-9	-23	-17%
COc1ccc(-c2nn(-c3ccc(C)c(Cl)c3)c3c2cnc2cc(OC)c(OC)cc23)cc1	5%	4%	4%	·	·	·
COc1ccc(Nc2nc(N3CCOCC3)nc(N3CCOCC3)n2)c(OC)c1	-8%	·	?	0	1	?
CCOc1ccc(NC(=O)c2nc(S(=O)(=O)Cc3ccccc3F)ncc2Cl)cc1	0.33µM*	-2%	0.37µM*	·	-11	·
